Drawing on PubChem BioAssay AID504527 (The Scripps Research Institute Molecular Screening Center, 2011), this text covers number of serine hydrolases inhibited >=50% for five molecules.

The source made the active and inactive calls.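 Rule for the calls: active = two or more serine hydrolases at least half inhibited, plus every target band half blocked in a general-probe test; inactive = under two enzymes half blocked, or any target band not.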

The assay is described as follows: general off-target profile by competitive ABPP – fluorescence, gel-based ABPP, powder samples, selectivity assay for PAFAH2 inhibitor project, late-stage follow-up (AID 504527). Conditions: BW5147 murine T-cell proteome, FP-Rh fluorescence, competitor test compound, probe FP-Rh, at 20 µM, stronger effect = higher value.
In the case of `C#CCOCCOCCOCCN(Cc1ccccc1)C(=O)n1ccnc1`, the number of serine hydrolases inhibited >=50% was 0 (inactive).

For `C#CCOCCOCCOCCN(Cc1ccccc1)C(=O)n1ncc(-c2ccccc2)n1`, the number of serine hydrolases inhibited >=50% is 8 (active).

As for `C#CCOCCOCCOCCN(Cc1ccccc1)C(=O)n1nccn1`, the number of serine hydrolases inhibited >=50% is 5 (active).

For the molecule `C#CCOCCOCCOCCN(Cc1ccccc1)C(=O)n1nc2cccnc2n1`, the number of serine hydrolases inhibited >=50% is 7 (active).

Take `C#CCOCCOCCOCCN(Cc1ccccc1)C(=O)Oc1ccc([N+](=O)[O-])cc1`: the number of serine hydrolases inhibited >=50% is 1 (inactive).
